# From PubChem BioAssay AID1159580 (chemical genetic matrix, 2015)
# “And” between values parts separate entries of the source, which are not always exact repeats. Equal values may be shown once. The campaign covered roughly 5,500 compounds. About 2,000 (36%) were called active. Roughly 18% stayed inconclusive and do not appear here. The list shows a part of the results. Values without a mark were called inactive. No stated cut-off is given here; in the data, active means normalized growth mostly below about 0.91 (no sharp cut-off); inconclusive means no clear call, values can overlap the other calls; inactive means mostly above about 0.92.
# Experiment: chemical genetic growth profiling, strain panel (AID 1159580);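 further: tested at 20 µM; growth read once vehicle control cultures reached saturation at 30 °C; 1 = growth at the plate median or of vehicle wells; lower values mean less growth of the strain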
# Details: S. cerevisiae deletion strains, growth OD
smiles,measurement,setting,value
CN[C@@H]1[C@@H](O[C@H]2O[C@H](CO)[C@@H](N)[C@H](O)[C@H]2O)O[C@H]2C[C@@H](N)[C@H](O[C@H]3[C@H](O)[C@@H](O)[C@H](N)C[C@@H]3N)O[C@@H]2[C@@H]1O,normalized growth,"locus YAL013W, strain DEP1, active compounds read low",1.01
same,normalized growth,"locus YAL021C, strain ccr4, active compounds read low",1.01
same,normalized growth,"locus YAL026C, strain drs2, active compounds read low",0.995
same,normalized growth,"locus YAL030W, strain snc1, active compounds read low",1.01
same,normalized growth,"locus YBL061C, strain skt5, active compounds read low",1
same,normalized growth,"locus YBR009C, strain hhf1, active compounds read low",1.01
same,normalized growth,"locus YBR021W, strain FUR4, active compounds read low",1.01
same,normalized growth,"locus YBR023C, strain chs3, active compounds read low",1.01
same,normalized growth,"locus YBR171W, strain sec66, active compounds read low",1.01
same,normalized growth,"locus YBR229C, strain ROT2, active compounds read low",1.02
same,normalized growth,"locus YBR231C, strain swc5, active compounds read low",1.02
same,normalized growth,"locus YBR279W, strain paf1, active compounds read low",1
same,normalized growth,"locus YCL011C, strain gbp2, active compounds read low",1.01
same,normalized growth,"locus YCL016C, strain dcc1, active compounds read low",0.994
same,normalized growth,"locus YCL029C, strain bik1, active compounds read low",1.01
same,normalized growth,"locus YCL069W, strain vba3, active compounds read low",1.02
same,normalized growth,"locus YCR088W, strain abp1, active compounds read low",1.01
same,normalized growth,"locus YDL005C, strain med2, active compounds read low",0.995
same,normalized growth,"locus YDL035C, strain GPR1, active compounds read low",1.03
same,normalized growth,"locus YDL074C, strain BRE1, active compounds read low",0.984
same,normalized growth,"locus YDL101C, strain DUN1, active compounds read low",1
same,normalized growth,"locus YDL134C, strain PPH21, active compounds read low",0.999
same,normalized growth,"locus YDL185W, strain tfp1, active compounds read low",0.992
same,normalized growth,"locus YDL192W, strain arf1, active compounds read low",1.01
same,normalized growth,"locus YDR001C, strain nth1, active compounds read low",1.01
same,normalized growth,"locus YDR069C, strain doa4, active compounds read low",1.03
same,normalized growth,"locus YDR101C, strain arx1, active compounds read low",1.01
same,normalized growth,"locus YDR137W, strain rgp1, active compounds read low",0.702 (active)
same,normalized growth,"locus YDR150W, strain NUM1, active compounds read low",1.01
same,normalized growth,"locus YDR159W, strain sac3, active compounds read low",1.02
same,normalized growth,"locus YDR162C, strain NBP2, active compounds read low",1
same,normalized growth,"locus YDR195W, strain ref2",1.01
same,normalized growth,"locus YDR297W, strain sur2, active compounds read low",1.01
same,normalized growth,"locus YDR318W, strain mcm21, active compounds read low",1.03
same,normalized growth,"locus YDR334W, strain swr1, active compounds read low",0.993
same,normalized growth,"locus YDR335W, strain msn5, active compounds read low",1.01
same,normalized growth,"locus YDR388W, active compounds read low",1.02
same,normalized growth,"locus YDR392W, strain spt3, active compounds read low",0.921
same,normalized growth,"locus YDR502C, strain sam2, active compounds read low",0.982
same,normalized growth,"locus YEL003W, strain gim4, active compounds read low",1
same,normalized growth,"locus YEL037C, strain rad23, active compounds read low",1
same,normalized growth,"locus YEL061C, strain CIN8 (second series), active compounds read low",0.999
same,normalized growth,"locus YEL061C, strain CIN8, active compounds read low",1.01
same,normalized growth,"locus YER015W, strain faa2, active compounds read low",1.02
same,normalized growth,"locus YER016W, strain bim1, active compounds read low",1.01
same,normalized growth,"locus YER110C, active compounds read low",1.01
same,normalized growth,"locus YER111C, strain swi4, active compounds read low",1.01
same,normalized growth,"locus YER155C, strain BEM2 (second series), active compounds read low",0.936
same,normalized growth,"locus YER155C, strain BEM2, active compounds read low",1.01
same,normalized growth,"locus YER167W, strain BCK2, active compounds read low",1.03
same,normalized growth,"locus YFR010W, strain ubp6, active compounds read low",1.02
same,normalized growth,"locus YGL078C, strain dbp3, active compounds read low",1
same,normalized growth,"locus YGL086W, strain mad1, active compounds read low",1.01
same,normalized growth,"locus YGL167C, strain pmr1, active compounds read low",1.01
same,normalized growth,"locus YGL173C, strain kem1, active compounds read low",1.01
same,normalized growth,"locus YGL227W, strain vid30, active compounds read low",0.998
same,normalized growth,"locus YGL240W, strain doc1, active compounds read low",1.01
same,normalized growth,"locus YGL248W, strain PDE1, active compounds read low",1
same,normalized growth,"locus YGL253W, strain hxk2, active compounds read low",1
same,normalized growth,"locus YGR078C, strain PAC10, active compounds read low",0.99
same,normalized growth,"locus YGR135W, strain pre9, active compounds read low",0.978
same,normalized growth,"locus YGR229C, strain SMI1, active compounds read low",1.01
same,normalized growth,"locus YGR252W, strain gcn5, active compounds read low",0.989
same,normalized growth,"locus YHR013C, strain ard1, active compounds read low",1.07
same,normalized growth,"locus YHR027C, strain rpn1, active compounds read low",1
same,normalized growth,"locus YHR030C, strain SLT2, active compounds read low",1.01 and 0.961
same,normalized growth,"locus YHR079C, strain IRE1 (second series), active compounds read low",0.998
same,normalized growth,"locus YHR079C, strain IRE1, active compounds read low",0.962
same,normalized growth,"locus YHR094C, strain hxt1, active compounds read low",1.01
same,normalized growth,"locus YHR129C, strain ARP1, active compounds read low",1.01
same,normalized growth,"locus YHR142W, strain chs7, active compounds read low",0.977
same,normalized growth,"locus YHR200W, strain rpn10, active compounds read low",1
same,normalized growth,"locus YIL066C, strain RNR3, active compounds read low",1.01
same,normalized growth,"locus YIL073C, strain SPO22, active compounds read low",1.04
same,normalized growth,"locus YIL125W, strain kgd1, active compounds read low",1
same,normalized growth,"locus YIR030C, strain dcg1, active compounds read low",1
same,normalized growth,"locus YJL092W, strain hpr5, active compounds read low",1.01
same,normalized growth,"locus YJL095W, strain BCK1 (second series), active compounds read low",1.01
same,normalized growth,"locus YJL095W, strain BCK1, active compounds read low",0.987 and 0.964
same,normalized growth,"locus YJL115W, strain asf1, active compounds read low",0.991
same,normalized growth,"locus YJL129C, strain trk1, active compounds read low",1.01
same,normalized growth,"locus YJL134W, strain LCB3, active compounds read low",1.01
same,normalized growth,"locus YJL154C, strain vps35, active compounds read low",1.01
same,normalized growth,"locus YJL164C, strain tpk1, active compounds read low",0.975
same,normalized growth,"locus YJL166W, strain qcr8, active compounds read low",1.03
same,normalized growth,"locus YJL168C, strain set2, active compounds read low",1
same,normalized growth,"locus YJL187C, strain SWE1 (second series), active compounds read low",0.995
same,normalized growth,"locus YJL187C, strain SWE1, active compounds read low",1.01
same,normalized growth,"locus YJR043C, strain POL32, active compounds read low",1.03
same,normalized growth,"locus YJR066W, strain TOR1, active compounds read low",0.911
same,normalized growth,"locus YJR075W, strain HOC1, active compounds read low",0.977
